CYP2C19 activ – human CYP2C19 activators, primary screen, biochemical, luminescence; recombinant CYP2C19, luciferin-H EGE luminescence; active compounds read high; 0 = fully inhibited enzyme, 1 = untreated enzyme; Cytochrome P450 2C19 (Homo sapiens), P33261; activation factor at 5 µM; 96,000 tested, under 10 active;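 active = activation factor of at least 2 at 5 µM in the primary screen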
Cav3 T inh – Cav3.2 calcium influx blockers – cell-based, Fluo-4 calcium fluorescence, FDSS, MLSMR library, primary screen | Voltage-dependent T-type calcium channel subunit alpha-1H (Homo sapiens), O95180 | AID 449739, 2010 | B-score at 10 µM | Cav3.2-expressing cells; active compounds read low | 4% of 100,000 active;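 active = single-dose well whose peak fluorescence ratio is a statistical outlier from its plate by either plate-standardised score or position-corrected B-score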
CYP2C9 inhib – blockers of cytochrome P450 2C9 activity – biochemical, luminescence, ADME assay, primary screen; inhibition, % at 5 µM; 20% of 96,000 active; CYP2C9 Supersomes, luciferin-H conversion; AID 777, 2007; P11712;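 active = blocking of liver enzyme CYP2C9 beyond about 50% at 5 µM, limit read from the data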
Target sequence (P11712 whole entry, looked up): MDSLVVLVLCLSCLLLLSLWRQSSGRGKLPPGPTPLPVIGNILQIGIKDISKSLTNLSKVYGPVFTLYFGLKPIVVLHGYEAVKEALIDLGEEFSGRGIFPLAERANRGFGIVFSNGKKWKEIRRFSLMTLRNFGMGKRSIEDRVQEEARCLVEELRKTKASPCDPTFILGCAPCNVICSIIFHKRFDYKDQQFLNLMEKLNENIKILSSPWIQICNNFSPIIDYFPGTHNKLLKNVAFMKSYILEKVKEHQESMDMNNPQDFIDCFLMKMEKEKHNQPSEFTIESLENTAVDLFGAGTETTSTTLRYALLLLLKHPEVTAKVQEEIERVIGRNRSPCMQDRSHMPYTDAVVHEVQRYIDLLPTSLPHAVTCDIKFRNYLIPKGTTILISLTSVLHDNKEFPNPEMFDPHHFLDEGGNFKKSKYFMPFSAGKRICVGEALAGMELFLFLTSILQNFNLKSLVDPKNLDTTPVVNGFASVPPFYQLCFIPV
CYP2C19 inhib – blockers of cytochrome P450 2C19 activity – biochemical, luminescence, ADME assay, primary screen; CYP2C19 Supersomes, luciferin-H EGE luminescence, 30 min; inhibition, % at 5 µM; 21% of 96,000 active; AID 778, 2007;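 active = CYP2C19 inhibition above a set limit at 5 µM in the primary screen, cut at about 50% in these data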
CYP2C9 activ – human CYP2C9 activators, primary screen, biochemical, luminescence. AID 1024, 2008. 1.4% of 96,000 active. Cytochrome P450 2C9 (Homo sapiens), P11712. recombinant CYP2C9, luciferin-H conversion; active compounds read high; factor 1 = untreated enzyme, 0 = blocked. activation factor at 5 µM;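 active = activation factor of 2 or more for CYP2C9 at a 5 µM dose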
Large screens that a line does not name were inactive. Shown are actives, neighbours in structure and some others; about 27% of the full set was active somewhere.

COc1ccc(-n2nnc3c(=O)n(C/C=C/c4ccccc4)cnc32)cc1	none
COc1cccc(CNC(=O)C2CCN(c3cnccn3)CC2)c1	none (no result: CYP2C19 activ, CYP2C9 inhib, CYP2C19 inhib, CYP2C9 activ)
Cc1ccc(C(=O)Oc2ccccc2N2C(=O)C3CCC(C)CC3C2=O)cc1 (centres undefined)	CYP2C9 inhib 58, CYP2C19 inhib 54
CCN(CC)C(=O)C1CC(=O)N(c2ccc(F)c(Cl)c2)C1 (centres undefined)	none
Cc1cc(=O)oc2cc(OCC(=O)NCc3ccccn3)ccc12	none
CC(C)Cc1cc(C(=O)N2CCN(C(c3ccccc3)c3ccccc3)CC2)no1	CYP2C9 inhib 79
O=C(NCCC1=CCCCC1)C1CCN(S(=O)(=O)N2CCOCC2)CC1	none
Cc1ccc(Cl)cc1N1CCN(S(=O)(=O)c2cnc[nH]2)CC1	CYP2C9 inhib 97, CYP2C19 inhib 99
COc1ccc(NC(=O)C2C3C=CC(C3)C2C(=O)NCc2ccco2)cc1 (centres undefined)	CYP2C19 inhib 67
CCOc1cc(/C=N/NC(=O)CNc2cccc(C)c2)ccc1OC(=O)c1ccccc1	Cav3 T inh -3.91
COc1ccccc1-c1nnc(SCC(=O)Nc2ccc(Cl)cc2Cl)o1	none
CCOC(=O)C1=C(C)N(c2nonc2NC(C)=O)C(N)=C(C#N)C1c1ccccc1F (centres undefined)	CYP2C9 inhib 72.9, CYP2C19 inhib 72.8
CC(C)CCn1cnc2c([nH]c3cccc(Cl)c32)c1=O	CYP2C9 inhib 50
O=c1c(O)c(-c2cccs2)oc2ccc(Cl)cc12	Cav3 T inh -4.8
OCCCc1nc2ccccc2n1CCOc1ccccc1	CYP2C19 inhib 84
C(=N\c1ncnc2sccc12)/NOCc1ccccc1	CYP2C9 inhib 56, CYP2C19 inhib 84
CCOCCn1c(CCCO)nc2ccccc21	none
O=C(Nc1ccccc1C(=O)NCc1ccc(Cl)cc1)c1ccco1	CYP2C9 inhib 57.7 (no result: Cav3 T inh)
CCn1c(=O)n(CC(=O)N2CCN(c3ccccc3F)CC2)c(=O)c2ccccc21	none (no result: Cav3 T inh)
Cc1ccc(S(=O)(=O)C(CCC(=O)c2ccc(Cl)cc2)C(N)=O)cc1 (centres undefined)	none
Nc1ccc(S(=O)(=O)N2CCCC2)cc1	none
COc1ccc(Cn2nnnc2C(c2cccs2)N2CCN(c3ccccc3)CC2)cc1 (centres undefined)	none
CN(C)CCNC(=O)C(C(=O)c1ccc(F)cc1)n1ccccc1=O (centres undefined)	none
COc1ccc(N/N=C(/C#N)S(=O)(=O)c2nsc(C)c2C#N)cc1	CYP2C9 inhib 81.7
COc1ccc2c(Cl)c(C(=O)NCCCn3ccnc3)sc2c1Cl	CYP2C9 inhib 88, CYP2C19 inhib 88
COC(=O)CSc1ccc2nnc(-c3ccc(F)cc3)n2n1	none
O=C(O)C[C@H]1c2ccc(C(F)(F)F)cc2S(=O)(=O)N1Cc1ccccc1	none (no result: CYP2C19 activ, CYP2C9 inhib, CYP2C19 inhib, CYP2C9 activ)
Cn1c(CSc2nc3ccccc3s2)nnc1SCC(=O)NCCCN1CCOCC1	none (no result: CYP2C19 activ, CYP2C9 inhib, CYP2C19 inhib, CYP2C9 activ)
O=c1cc(NC2CCCCC2)c2ccccc2o1	CYP2C9 inhib 52.8, CYP2C19 inhib 60.2
Cc1ccc(S(=O)(=O)N/N=C/c2ccc(OS(=O)(=O)c3ccc(C)c([N+](=O)[O-])c3)cc2)cc1	CYP2C9 inhib 91.0 (no result: Cav3 T inh)
COc1ccccc1C1CC(=O)NC(SCC(=O)Nc2ccccc2)=C1C#N (centres undefined)	CYP2C19 inhib 76 (no result: Cav3 T inh)
CCOc1ccc(C)cc1S(=O)(=O)NC1CCCCC1	none
CC(=O)Nc1cccc(NC(=O)CSc2nnc(Cc3cccn3C)n2-c2ccc(C)cc2)c1	none
O=C(Nc1ccc(Cl)cc1)C1CC=CCC1C(=O)OCC(F)(F)C(F)F (centres undefined)	none
COc1ccccc1OCc1nnc(SCC(=O)c2cc(Cl)ccc2OC)o1	CYP2C9 activ 2.6
Cc1ccc(C)c(CN2C(=O)C(C)Oc3ccc(C)cc32)c1 (centres undefined)	none
NNC(=O)CCc1c[nH]c2ccccc12	none (no result: CYP2C19 activ, CYP2C9 inhib, CYP2C19 inhib, CYP2C9 activ)
O=C(Nc1cccc(Cl)c1)c1csc(-c2ccccc2)n1	CYP2C9 inhib 58 (no result: Cav3 T inh)
COc1ccccc1OC(C)C(=O)Nc1nc(-c2ccc(S(=O)(=O)N3CCOCC3)cc2)cs1 (centres undefined)	CYP2C9 inhib 93
C=C(C)c1cccc(C(C)(C)NC(=O)Nc2ccc3[nH]c(=O)[nH]c3c2)c1	none
O=C(Nc1sc2c(c1C(=O)NCc1ccco1)CCCC2)c1ccc2c(c1)OCO2	CYP2C9 inhib 84, CYP2C19 inhib 63
CCOc1ccccc1OCCOc1cccc(C(F)(F)F)c1	none (no result: Cav3 T inh)
CCCCCC(=O)Nc1cccc(C2=NOC3(C2)C[C@H](C(N)=O)N(C(=O)CC)C3)c1 (some centres undefined)	none (no result: CYP2C19 activ, CYP2C9 inhib, CYP2C19 inhib, CYP2C9 activ)
CC1CCN(S(=O)(=O)c2ccc(NC(=O)CN3CCCC(C)C3)cc2)CC1 (centres undefined)	none
CC(C)NS(=O)(=O)c1ccc(CCC(=O)O)cc1	none
COc1ccc2cc(C#N)c(N3CCN(Cc4nnnn4CCC(C)C)CC3)nc2c1	CYP2C9 inhib 57, CYP2C19 inhib 59
COC(=O)c1c(N)c(C#N)c2n1CCCCC2	CYP2C19 inhib 76
COC(=O)CSc1nc(N2CCCCC2)c2c(c1C#N)CCCC2	CYP2C9 inhib 90, CYP2C19 inhib 68
CCOc1ccc2nc(NC(=O)C(NS(=O)(=O)c3cccc4nsnc34)C(C)C)sc2c1 (centres undefined)	CYP2C19 inhib 70.1
CC(C)CC(C(=O)N1CCc2ccccc2C1)N1C(=O)c2ccccc2C1=O (centres undefined)	none
C=CCC(C)(NCc1ccccc1)c1ccccc1 (centres undefined)	CYP2C19 inhib 62
COc1ccc(Cl)cc1C(=O)NC(=S)Nc1cc(-c2nc3ccccc3[nH]2)ccc1C	Cav3 T inh -4.79 (no result: CYP2C19 activ, CYP2C9 inhib, CYP2C19 inhib, CYP2C9 activ)
O=C(CN1CCC(n2nnc3cc(C(F)(F)F)ccc32)CC1)Nc1ccc2c(c1)OCCO2	CYP2C9 inhib 87, CYP2C19 inhib 82
COC(=O)c1cc(NC(=O)CSc2nncn2C)cc(C(=O)OC)c1	none
CC(C)OCCCNC(=O)c1ccncc1	CYP2C9 inhib 75, CYP2C19 inhib 89
Nc1ccc2nc(SCc3ccc([N+](=O)[O-])cc3)sc2c1	CYP2C9 inhib 59, CYP2C19 inhib 97 (no result: Cav3 T inh)
CC(C)C[C@H](NC(=O)OC(C)(C)C)c1nnc(SCC(=O)Nc2ccc(Br)cc2)o1	Cav3 T inh -6.48, CYP2C19 inhib 65.0
Cn1c(=O)[nH]c(=O)c2c1nc(CN1CCN(c3cccc(Cl)c3)CC1)n2Cc1ccccc1Cl	CYP2C9 inhib 73
Cc1c(Cl)cccc1NC(=O)c1nc(C)n(-c2cc(OC(C)C)c(Cl)cc2Cl)n1	Cav3 T inh -12, CYP2C9 inhib 83
O=S(=O)(c1ccc(-c2cn3ccccc3n2)cc1)N1CCOCC1	CYP2C9 inhib 55
O=c1c2ccccc2ncn1CCCOc1ccccc1[N+](=O)[O-]	CYP2C19 inhib 52

From PubChem
